# Screening data: PubChem, Paczesny and Yang Labs, IUPUI and University of Michigan
# ST2 inh: inhibitors of human ST2 (IL1RL1) binding to IL-33; Q01638; AlphaLISA ST2-Fc/biotin-IL-33 interaction, 1 h; inhibition, % for hits at 17 µM; hit rate 2.3% among 78,000; AID 1259354; in the data active means inhibition above about 30%
# Target sequence (Q01638 whole entry, looked up): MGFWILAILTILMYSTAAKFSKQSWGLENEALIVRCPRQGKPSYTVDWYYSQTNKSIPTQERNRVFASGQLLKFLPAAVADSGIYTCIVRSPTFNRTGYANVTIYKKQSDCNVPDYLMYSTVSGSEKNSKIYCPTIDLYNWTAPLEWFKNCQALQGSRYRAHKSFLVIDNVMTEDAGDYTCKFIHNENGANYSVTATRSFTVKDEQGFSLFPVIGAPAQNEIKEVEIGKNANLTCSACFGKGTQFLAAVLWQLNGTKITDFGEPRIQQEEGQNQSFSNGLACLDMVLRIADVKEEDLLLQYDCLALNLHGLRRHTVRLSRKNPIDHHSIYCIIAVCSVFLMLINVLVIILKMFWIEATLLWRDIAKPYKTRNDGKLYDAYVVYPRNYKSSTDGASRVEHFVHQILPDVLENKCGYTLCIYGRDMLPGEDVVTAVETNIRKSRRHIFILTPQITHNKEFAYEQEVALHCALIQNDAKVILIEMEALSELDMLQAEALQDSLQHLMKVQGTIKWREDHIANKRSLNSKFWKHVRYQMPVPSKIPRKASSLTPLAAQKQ
# Active calls of the source: *; i = inactive; ! = repeats disagree. The entries come from a sample that favours hits as a whole.
SMILES,ST2 inh
O=C1Nc2ccccc2C(O)(C(=O)NC2CCCCC2)N1c1ccc(Cl)c(Cl)c1 (stereo not given),i
O=C(Nc1ccc(Oc2ccccc2)cc1)C1CC1,i
COc1ccc(Cl)cc1NC(=O)c1cccs1,i
O=C(NC1CCCCCCC1)c1ccccc1,i
CC(=O)Nc1cccc(NC(=O)c2cccc(C)c2)c1,i
COc1ccc(-c2csc(/C(C#N)=C/c3ccccc3[N+](=O)[O-])n2)cc1,i
COc1ccccc1N=Cc1cccc([N+](=O)[O-])c1O,i
CSc1ccc(C=NS(=O)(=O)CCc2ccccc2)cc1,i
O=c1/c(=C/c2ccc(-c3cccc([N+](=O)[O-])c3)o2)sc2nc3ccccc3n12,i
CCN(CC)c1ccc2cc(-c3nc4ccccc4s3)c(=O)oc2c1,i
COc1ccc(/C=C/C#N)cc1,i
O=c1c2c(-c3ccc(Br)cc3)csc2ncn1-c1ccccc1,i
CCOC(=O)c1c(NC(=O)c2sc3ccccc3c2Cl)sc2c1CCN(C)C2,38%*
O=CNC(Cc1ccccc1)Cc1ccccc1,i
Cc1cc2ncn(C(=O)c3cccs3)c2cc1C,i
CC(=O)n1cc(/C=C2\N=C(c3cccc(C)c3)OC2=O)c2cc(Br)ccc21,i
Cc1cc(C)cc(NC(=O)CSc2cn(CCNC(=O)c3ccc(F)cc3)c3ccccc23)c1,i
Cc1ccc(S(=O)(=O)N2CCN(c3nc(-c4cccs4)cs3)CC2)cc1,32%*
Cc1cccc(OCC(=O)O/N=C(/N)c2ccncc2)c1C,i
NNC(=O)C1CC1c1ccccc1 (stereo not given),i
CCCc1cc(C(=O)NC(C)c2ccccc2)no1 (stereo not given),i
Cc1cccc(CSc2nccc(=O)[nH]2)c1,i
CC1CCN(S(=O)(=O)c2ccc3[nH]c(=O)sc3c2)CC1,i
COc1ccc(C2CC(C(F)(F)F)n3nc(C(=O)NC(C)C)c(Cl)c3N2)cc1 (stereo not given),i
CC1=C(C(=O)Nc2ccc(C)cn2)C(c2ccccc2)C2=C(CCCC2=O)N1 (stereo not given),i
SMILES,ST2 inh
CCN(CC)c1ccc(N=Cc2ccc(N(CC)CC)cc2O)cc1,60%*
CCOc1ccc(C2C(C#N)=C(N)Oc3n[nH]c(C)c32)cc1 (stereo not given),i
COc1ccc(-c2cc(-c3ccccc3)nc(Br)c2C#N)cc1,i
Cc1cc(C)nc(SCC(=O)Nc2cc(C(F)(F)F)ccc2Cl)n1,i
Oc1ccccc1C1=Nc2ccccc2N=C(c2ccccc2)C1,i
Cc1cc(C(F)(F)F)c(C#N)c(SCC(=O)c2ccc([N+](=O)[O-])cc2)n1,60%*
CC(C)C1NC(=O)CNC(=O)C2CCCN2C(=O)C(Cc2c[nH]c3ccccc23)NC(=O)CNC(=O)C(C(O)c2ccc(O)cc2)NC(=O)CNC1=O (stereo not given),i
COc1cc(NC(=S)N[C@H]2CO[C@H]3[C@@H]2OC[C@H]3OC(=O)Nc2ccc(C(C)=O)cc2)cc(OC)c1,i
Cc1cccc(C2=N/C(=C\c3cccc([N+](=O)[O-])c3)C(=O)O2)c1,i
Cc1ccsc1CNc1cccc(C(=O)N(C)C(C)c2ccon2)c1 (stereo not given),i
CCc1ccc(-c2nc(C(N)=O)c3c(n2)n(-c2ccc(C)c(C)c2)c(=O)n3Cc2ccccc2)cc1,i
O=C(O)c1cccc(S(=O)(=O)c2ccc3c(c2)C(=O)N(c2cccnc2)C3=O)c1,i
Clc1ccccc1OCCCCN1CCNCC1,i
Cc1ccn2c(Nc3ccc4c(c3)OCO4)c(-c3ccccn3)nc2c1,31%*
CCc1ccc(S(=O)(=O)N=C2C=C(Nc3ccccc3)C(=O)c3ccccc32)cc1,79%*
Cc1cccn2c(=O)c3cc(C(=O)NCC4CCCO4)c(=N)n(CCCn4ccnc4)c3nc12 (stereo not given),i
COc1cc(CN2CCN(c3ccccc3F)CC2)cc([N+](=O)[O-])c1O,i
CCOC(=O)c1ccc(Nc2nnc(C)c(=O)[nH]2)cc1,i
CCOC(CNC(=O)c1sc2nc(C)nc(N3CCOCC3)c2c1C)OCC,i
CCCOc1ccc(/C=C2\N=C(c3cccc([N+](=O)[O-])c3)OC2=O)cc1OC,i
CC(=O)N1CCC(N(C)Cc2cc(-c3cccs3)n[nH]2)CC1,i
N#CSCCCOc1ccccc1Br,i
O=C(Nc1sc2c(c1C(=O)NCc1ccco1)CCCC2)c1ccccc1[N+](=O)[O-],30%*
Cc1ccc(C)c(S(=O)(=O)N=C2C=C(Nc3ccccc3)C(=O)c3ccccc32)c1,88%*
CC1CC(=O)N(Cc2ccccc2F)c2ccccc2S1 (stereo not given),i
SMILES,ST2 inh
CCOc1ccc(S(=O)(=O)N=C2C=C(Nc3ccc(OC)cc3)C(=O)c3ccccc32)cc1,93%*
CC(C)c1ccc(Nc2c(-c3ccccc3)nc3cnccn23)cc1,i
Cc1ccc(-c2ccc(CCC(=O)O)[nH]2)cc1,35%*
CCCCC1(C)OC(=O)C(=Cc2ccc(OC)c(I)c2)C(=O)O1 (stereo not given),i
Cc1c(CCCN)c2ccccc2n1-c1ccccc1,34%*
CCOc1ccc(-n2c(SCC(=O)OCc3ccccc3)nc3c(c2=O)SCC3)cc1,i
O=C(CN1C(=O)CCc2cc(S(=O)(=O)N3CCCC3)ccc21)NCc1ccco1,i
O=C(CCS(=O)(=O)c1cccc2nsnc12)N1CCN(c2ccccn2)CC1,i
CCC(=O)Oc1cc2c(C)cc(=O)oc2cc1Cl,i
Cn1c(SCc2c(Cl)cccc2[N+](=O)[O-])nnc1-c1ccccc1,i
O=C(O)c1ccc2c(c1)C(=O)/C(=C\c1ccco1)C2=O,71%*
O=[N+]([O-])c1ccc(/C=C/c2ccc3ccccc3n2)o1,67%*
O=c1c2cccc3c2c(nn1-c1ccc([N+](=O)[O-])cc1)-c1ccccc1-3,i
CCN(Cc1ccccc1)Cc1cc(Br)c(OC)cc1OC,i
CN1C(=O)N(CCc2ccccc2)C(=O)C12CCN(Cc1ccc(-c3ccccc3)cc1)CC2,i
COc1ccc(C(=O)N2CCCCCC2)cc1OC,i
O=C(CO)Nc1cccc(NC(=O)CO)n1,i
CC1=NN(c2cccc(Cl)c2)C(=O)/C1=C\c1ccc(C)cc1,30%*
CCN(C(=O)Cc1c(C(=O)O)[nH]c2ccccc12)c1cccc(Cl)c1,i
Nc1ccc(Oc2ccc(N)c(N)c2)cc1,44%*
O=C1C=C(c2ccccc2)C[C@H](c2cccs2)[C@H]1n1nnc([N+](=O)[O-])n1,33%*
Cc1cccc(-n2ncc3c(NC(C)(C)C)ncnc32)c1,i
O=C(CCc1ccccc1)Nc1c[nH]c(=O)[nH]c1=O,i
COc1ccc2cc(S(=O)(=O)N3CCN(C)CC3)ccc2c1,i
CC(C)c1noc([C@@H]2C[C@H](NC(=O)NC3CCCCC3)CN2C)n1,i
Cc1c(C(=O)O)cccc1-c1ccc(/C=C/[N+](=O)[O-])o1,61%*
Cc1cc(C)n(C(C)Cn2cnc(-c3ccccc3)c2-c2nccn2C)n1 (stereo not given),i
CCCCNC(=O)C1CCC(Cn2c(=O)c3sccc3n(CC(=O)N(CC)CC)c2=O)CC1 (stereo not given),i
